The structures appear in SMILES notation. About 83,000 compounds went through this panel and 20% of them were active in at least one assay; those are over-represented in the sample as a whole.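 96-well plates, one dose, 48 hours. Percent growth reported; active if below 10.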 Activity calls are given as the source filed them.

This assay concerns MDA-MB-231 breast. The assay can be described thus: NCI-60 one-dose screen, 48 h (100 = growth as untreated, 0 = no growth, -100 = all killed). The settings on record: 10 µM unless noted.
On to `CC(=O)c1c(C)[nH]c(-c2nc3ccc(N4CCN(C)CC4)cc3[nH]2)c1-c1ccc(N(C)C)cc1`, for which the growth is 36.1% (inactive).
Next, `CC(=O)c1c(C)[nH]c(-c2nc3ccc(N4CCN(C)CC4)cc3[nH]2)c1-c1ccc(OCC2CCOCC2)cc1`: 37.4% (inactive); `CC/C=C\C[C@H]1CC=C2C(=O)C=C[C@@H]2CC=CCCCC(=O)O[C@@H](CCCCC)CC=C2C(=O)C=C[C@@H]2CC=CCCCC(=O)O[C@@H](CCCCC)CC=C2C(=O)C=C[C@@H]2CC=CCCCC(=O)O[C@@H](CCCCC)CC=C2C(=O)C=C[C@@H]2CC=CCCCC(=O)O1`: -11.1% [7.9 µM] (active).
Consider `O=C1c2cccc3cccc(c23)C(=O)N1CC#Cc1ccc2c3c(cccc13)C(=O)N(CCN1CCNCC1)C2=O`, for which the growth was 7.95% (active).
On to `COc1ccc(NC(=O)c2ccc3c(c2)nc(-c2cc4ccccc4[nH]c2=O)n3-c2cc(C(C)(C)C)[nH]n2)cc1`, for which the growth is 98.2% (inactive).
Next, `CC(=O)NC1=C(C#N)C(c2ccccc2Cl)c2c(ccc3ccccc23)O1` (stereo not given): 66.6% (inactive).
For `CC(C)(C)c1[nH]nc2c1C(c1cc3ccccc3[nH]c1=O)Nc1cc(C(=O)OCc3ccccc3)ccc1N2` (stereo not given), the growth is 63.3% (inactive).
The figure for `CC1(C)C=CC[C@]2(C)[C@H]3CC[C@@H]4[C@H]5[C@H](C(=O)/C=C/c6cccnc6)CC[C@]5(CO)CC[C@@]4(C)[C@]3(C)CC[C@@H]12` is -77.6% (active).
The figure for `CC1(C)[C@@H](O)CC[C@]2(C)[C@H]3CC[C@@H]4[C@H]5[C@H](C(=O)/C=C/c6ccc(C(F)(F)F)cc6)CC[C@]5(CO)CC[C@@]4(C)[C@]3(C)CC[C@@H]12` is 71.4% (inactive); for `N=C(N)c1ccc(S(N)(=O)=O)cc1` it is 110% (inactive); for `C=C(C)[C@@H]1CC[C@]2(C(=O)OC)CC[C@]3(C)[C@H](CC[C@@H]4[C@@](C)(CC/C(N)=N/O)[C@H](C(=C)C)CC[C@]43C)[C@@H]12` it is 104% (inactive).
`COc1ccc(-c2nc3c(c(C)nn3-c3ccc(F)cc3)c(=O)[nH]2)cc1`: the growth was 75.2% (inactive).
Next, `CC1(C)C(=O)/C(=C\c2ccco2)C[C@]2(C)[C@H]3CC[C@@H]4[C@@H](C(=O)/C=C/c5ccco5)CC[C@@]4(C)[C@]3(C)CC[C@@H]12`: 56% (inactive); `CC1(C)CC[C@]2(C(=O)Nc3ccccn3)CC[C@]3(C)C(=CC[C@@H]4[C@@]5(C)C/C(=C/c6ccncc6)C(=O)C(C)(C)[C@@H]5CC[C@]43C)[C@@H]2C1`: 48.8% (inactive).
Next, `Cc1csc(-c2ccc3c(c2)COC3(CCCN(C)C)c2ccc(F)cc2)c1` (stereo not given): 44.3% (inactive); `Cc1nc([P+](c2ccccc2)(c2ccccc2)c2ccccc2)c(Sc2sc(-c3ccccc3)nc2[P+](c2ccccc2)(c2ccccc2)c2ccccc2)o1`: 14.2% (inactive).
Next, `O=C(O[C@@H]1Cc2c(O)cc(O)cc2O[C@@H]1c1cc(O)c(O)c(O)c1)c1cc(O)c2c(c1)OCO2`: 101% (inactive).
`Fc1ccc2c(c1)c(-c1nc(-c3c[nH]c4ncccc34)cs1)cn2CCCN1CCCCC1`: the growth was 55.3% (inactive).
Next, `O=P(O)(c1ccccc1)c1ccccc1I`: 97.1% (inactive); `COc1ccc(/C=C(\C#N)c2cc3ccccc3n2S(C)(=O)=O)cc1`: 85.4% (inactive); `CN1CCN(CCOc2ccc(-c3cnc4c(-c5cccc(F)c5)cnn4c3)cc2)CC1`: 47.7% (inactive).
Next, `Cc1ccc2oc(=O)cc(-c3sc(N4CCCCC4)nc3-c3ccccc3)c2c1`: 88.1% (inactive); `Cc1ccnc2c(OCc3ccccc3)cccc12`: 72.1% (inactive).
The figure for `N#CC1=C(N)Oc2ccc3ccccc3c2C1c1ccccc1` (stereo not given) is 47% (inactive).
Regarding `CN(C)CCCCC(C(=O)CBr)(c1ccccc1)c1ccccc1`, the growth was 38.1% (inactive).
The figure for `CC(=O)O[C@H]1CC[C@]2(C)[C@H]3CC=C4[C@@H]5[C@H](C)[C@@H](C)CC[C@]5(C(=O)NCCNCCNCCN)CC[C@@]4(C)[C@]3(C)CC[C@H]2C1(C)C` is 78% (inactive); for `Cc1ccc(S(=O)(=O)Nc2ccc(-c3cc(-c4cccc(F)c4)c(C#N)c(N)n3)cc2)cc1` it is 20.6% (inactive).
As for `O=C1/C(=C\c2ccc(Br)o2)SC(=S)N1CCc1ccc(O)cc1`, the growth is 53.2% (inactive).
Regarding `CN(C)c1ccc(-c2ccc(-c3ccc(C(=N)N)c(F)c3)s2)cc1`, the growth was -78.4% (active).
Next, `Cc1ccc(S(=O)(=O)Nc2ccc(-c3cc(-c4cccc(F)c4)c(C#N)c(=O)[nH]3)cc2)cc1`: 87.4% (inactive).

Values taken from PubChem BioAssay (NCI).
